Laboratory results published in PubChem BioAssay (NCATS).
Inconclusive results are not listed. A call without a number means that no potency is given here. The source made the active and inactive calls. The call rests on the fitted dose curve; in most records, active means well fitted inhibition curve with a large enough effect; inconclusive means small, poorly fitted or top-dose-only effect; inactive means no such curve, though single readings can be large or run the other way.

Molecular target: Retinaldehyde dehydrogenase 3 (Homo sapiens) (UniProt P47895)
Assay: qHTS for Inhibitors of the Aldehyde Dehydrogenase Family (ALDH1A3) Primary screen (AID 2061315)
Settings: ALDH inhibition qHTS; series mostly up to 56 µM

Structure (SMILES)	Potency
O=c1c2ccccc2nc2sc(Nc3ccc(Oc4ccccc4)cc3)nn12	inactive
Cc1ccc(N[S+](=O)([O-])c2cc3c(cc2CCc2ccccc2)NC(=O)CO3)cc1C	inactive
O=C1CCCC2=C1C1(CCOCC1)N=C(Nc1nc3ccccc3o1)N2	inactive
O=C(CN1C(=O)N/C(=C\c2cccn2-c2cccc(C(=O)O)c2)C1=O)Nc1ccc(Cl)cc1	inactive
O=c1c(Nc2ccc(F)c(C(F)(F)F)c2)c(Nc2nnc(-c3ccncc3)s2)c1=O	inactive
CCCC1CCN(C(=O)COC(=O)c2ccc(S(C)(=O)=O)c([N+](=O)[O-])c2)CC1	inactive
Cc1cc(NS(=O)(=O)c2cc3c(cc2N[C@@H](C)CO)NC(=O)CC3)ccc1F	inactive
CS(=O)(=O)c1ccc(C(=O)OCC(=O)N2CCN(C3CCCCC3)CC2)cc1[N+](=O)[O-]	inactive
COCCNc1ccc(NC(=O)c2cccs2)cn1	inactive
Cc1csc(CNc2ncnc3ccc(-c4ccc(CO)o4)cc23)n1	inactive
Cc1cc(C)nc(NC(=S)N2CCN(c3ccc4c(c3)OCO4)CC2)c1	inactive
COc1ccnc(NCc2ccc(O)c3ncccc23)c1	inactive
Cc1nc(CN(C)c2ncnc3cc(-c4ccc5c(c4)OCO5)ccc23)cs1	inactive
Cn1ncc2ccc(-c3ccc4ncnc(NCc5cccs5)c4c3)cc21	inactive
Cc1ccc(-c2ccc(=O)n(CC(=O)NCCCc3ccccc3)n2)cc1	inactive
CC(C)c1ccc(NC(=O)C(c2ccccc2)N(C)C(=O)Cc2c[nH]c3ccccc23)cc1 (stereo not given)	inactive
O=C(O)c1ccc(O)c2ncc(N3CCCN(CCc4ccncc4)CC3)cc12	inactive
CC(=O)Nc1sc2c(c1-c1cc3ccccc3s1)CCNC2	inactive
CCN(Cc1cccs1)c1ncnc2ccc(-c3ccc4c(c3)OCO4)cc12	inactive
Fc1cccc(CNc2nc(-c3ccccc3C(F)(F)F)nc3ccccc23)c1	inactive

Structure (SMILES)	Potency
NC(=O)C1CCN(c2nc(-c3ccc(OC(F)(F)F)cc3)cs2)CC1	inactive
COc1ccc2c(=O)n3nc(Nc4ccc5c(c4)CCC5)sc3nc2c1	inactive
Cc1cc(C)nc(NC(=S)N2CCN(c3cccc4ccccc34)CC2)c1	inactive
Cc1ccccc1NC(=O)CN1C(=O)N/C(=C\c2cn(-c3cccc(C(=O)O)c3)cn2)C1=O	inactive
CN(C)c1cccc(-c2ncnc(N3CCC(C(N)=O)CC3)n2)c1	inactive
O=C(CSc1nnc(-c2cccc([S+](=O)([O-])N3CCCC3)c2)n1-c1ccccc1)Nc1ccc(Br)cc1	inactive
CNc1oc(-c2cccc3ccccc23)nc1C(=O)Nc1cccc(C#N)c1	inactive
CN1CCN(c2ccc(CNc3nn4c(=O)c5ccccc5nc4s3)cc2)CC1	inactive
C[C@H](NC(c1ccc(F)cc1)c1ccc2cccnc2c1O)c1ccccc1 (stereo not given in full)	inactive
N#Cc1nc(-c2cccc3ccccc23)oc1Nc1ccccc1	inactive
O=C1CCCC2=C1C(c1ccccc1I)N=C(Nc1nc3ccccc3o1)N2 (stereo not given)	inactive
O=S(=O)(Nc1nccs1)c1ccc(NCc2cccc(Br)c2O)cc1	inactive
CCCCOc1ccc(S(=O)(=O)n2c(C)nc3ccccc32)cc1	inactive
O=C(O)c1cccc(-n2cccc2/C=C2/NC(=O)N(c3cccc(Cl)c3)C2=O)c1	inactive
Cc1ccc2nc3sc(C(=O)Nc4ccc(F)cc4)cc3cc2c1	inactive
O=C(Nc1ncnc2c1C(c1ccccc1)c1c(ccc3ccccc13)O2)c1ccccc1 (stereo not given)	inactive
N#Cc1c(-c2ccc(-c3ccccc3)cc2)no[n+]1[O-]	inactive
COc1ccc(C2c3ccc4ccccc4c3Oc3ncn(CCN4CCOCC4)c(=N)c32)cc1OC (stereo not given)	inactive
CS(=O)(=O)c1ccc(C(=O)OCC(=O)N2CCN(Cc3ccccc3)CC2)cc1[N+](=O)[O-]	inactive
NC(=O)c1cccc(-c2cc(O)cc(OC(=O)NC3CCCCC3)c2)c1	inactive
